Assay outcomes as filed in PubChem BioAssay.
A selection: hits, their analogues and other compounds. The true share with any hit is near 2.8%.
HepG2 viability: kills HepG2 cells in TGF-b inhibitor counter-screen; HepG2 CAGA-GFP viability, ATP luminescence, 18 h; hit rate 0.76% among 410,000; Potency, µM (top dose mostly 46.1 µM), most hits filed as cytotoxic; AID 588856
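CellTiter-Glo luminescence gave cytotoxicity after 18 hours at 37 degrees C. The cells were HepG2 CAGA-GFP in 1% FBS DMEM, stimulated with 500 pg/mL TGF-beta after compound addition. %Activity was normalised to no-cell wells (complete cell-killing) and DMSO (no toxicity), and curves were fitted and classified.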
HttQ103 aggreg: inhibitors of mutant huntingtin aggregate formation in PC12 cells. AID 1688. Potency, µM (top dose mostly 46.1 µM), most hits filed as inhibitors. PC12 HttQ103-GFP aggregates, Acumen cytometry, 40 h. hit rate 1.1% among 220,000; note: nearly all actives have a fitted effect of over 60% in size
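Huntingtin Q103 exon 1–GFP aggregates in induced PC12 cells (100 nM tebufenozide) were quantified by cytometry from lysates, with compounds dosed in titration.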
HTT ATP protect: Huntington cell model cytoprotection by ATP luminescence | hit rate 0.14% among 230,000 | Potency, µM (titrated, usually from 56.4 µM), hits mostly activators | PC12 HTT-Q103 induced, cytoprotection, ATP luminescence, 40 h; note: nearly all actives have a fitted effect of over 45% in size
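ATP quantification (ATPlite) reports survival of PC12 cells in which tebufenozide, 100 nM final, switches on Htt exon 1 with 103 glutamines linked to GFP; compounds are titrated.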
ATXN2 expr inh: inhibitors of ATXN2 expression. hit rate 0.72% among 360,000. HEK-293 ATXN2-luciferase reporter, luminescence, 24 h. AID 1745845. Potency, µM (series often up to 57 µM), usual class: inhibitors; note: nearly all actives have a fitted effect of over 55% in size
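qHTS (up to 57 uM final) was run with 24 h compound exposure of reporter cells at 37 °C. Each well was multiplexed: SteadyGlo luminescence measured ATXN2-luciferase expression after a fluorogenic Gly-Phe-AFC viability readout (25 uM final).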
ATXN viability: viability counter-screen for ATXN expression inhibitors; S2 cells (HEK-293 line with an ATXN2-luciferase reporter) viability, CellTiter-Fluor protease fluorescence, 24 h; Potency, µM (series often up to 56.7 µM), usual class: cytotoxic; hit rate 0.49% among 400,000; AID 651635; note: nearly all actives have a fitted effect of over 40% in size
TGFb SMAD3 inh: blocks TGF-b signaling | Potency, µM (highest dose often 46.1 µM), actives largely listed as inhibitors | hit rate 1.2% among 410,000 | HepG2 CAGA-GFP TGF-b/SMAD3 reporter, GFP fluorescence, 18 h; TGF-beta stimulated, 500 pg/mL final | AID 588855; note: nearly all actives have a fitted effect of over 65% in size
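HEPG2 CAGA-GFP reporter cells (1000/well, DMEM with 1% FBS) received compounds, then recombinant TGF-beta at 500 pg/mL final for 18 hours at 37 degrees C. Per-cell GFP summed per well was normalised to unstimulated and stimulated DMSO controls before curve fitting.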
Numbers stand for hits; i = inactive; ? = inconclusive; nt = no result given; ! = a repeat was not active; [ ] = dose if it differs, or a comment. Calls come from the whole dose curve; as a rule, active = well fitted curve in the direction sought with a large enough effect; inconclusive = small, poorly fitted or top-dose-only effect, or another doubt; inactive = no such curve, though single readings can be large; an effect the other way counts as inactive or inconclusive.

SMILES	HepG2 viability	HttQ103 aggreg	HTT ATP protect	ATXN2 expr inh	ATXN viability	TGFb SMAD3 inh
CC(C)CN(C[C@@H](OP(=O)(O)O)[C@H](Cc1ccccc1)NC(=O)O[C@@H]1CCOC1)S(=O)(=O)c1ccc(N)cc1	nt	i	i	nt	nt	nt
COC(=O)Cc1c(C)c2ccc(OCC(C)=O)c(C)c2oc1=O	i	i	i	i	i	i
COc1ccc(NC(=O)c2noc3c2CCC3)cc1	i	i	i	i	i	i
O=C(C=Cc1cccc(Cl)c1)c1ccccc1	17.8µM	nt	nt	i	i	?
CC#CCN1c2ccccc2[C@]23C[C@@H](C(=O)OC)N(S(=O)(=O)CCCC)C2=NC(C(=O)OC)=C(C(=O)OC)[C@H]13	nt	nt	i[10 µM]	nt	nt	nt
COc1cc(NCCCC(C)N)c2ncccc2c1 (stereo not drawn)	i	17.8µM!	i[10 µM]	i	i	i
CC[n+]1c(/C=C/c2ccc(N(C)C)cc2)ccc2ccccc21	i	?	nt	?	nt	3.5µM
Cc1ccc2c(CN(C)Cc3ccc(OC(F)F)cc3)cc(=O)oc2c1C	13µM	nt	nt	i	i	i
CCN1CCS/C1=C\C=C\C1=[N+](CC)CCS1	i	1.1µM	i	?	24µM	?
O=C(Nc1ccc(Cl)c(S(=O)(=O)N2CCOCC2)c1)c1cn2ccccc2n1	i	i	i[10 µM]	i	i	i
CC[C@H](C(=O)[C@H](C)[C@H](O)[C@H](C)CCc1ccc(C)c(O)c1C(=O)O)[C@H]1O[C@](CC)([C@@H]2CC[C@@](O)(CC)[C@H](C)O2)C[C@H]1C	nt	nt	i	nt	11µM	nt
O=C(Cn1sc2ccccc2c1=O)Nc1ccc(F)cc1	22µM	nt	nt	?	nt	18µM
Cc1ccc([N+](=O)[O-])cc1S(=O)(=O)N1CCNCC1	i	i	i	i	i	i
N#Cc1ccccc1OCC(O)CNCCNC(=O)Nc1ccccc1 (stereo not drawn)	nt	nt	i	nt	nt	nt
OC(c1ccc(Cl)cc1)c1ncc(-c2cccc(C(F)(F)F)c2)[nH]1 (stereo not drawn)	10µM	nt	nt	?	i	?
CCCCOCCCNC1=NCCCCC1	i	i	i	i	i	i
O=S(=O)(c1cccs1)N1CCCc2cccc(O)c21	i	11µM	i	i	i	i
C[C@H]1Cc2c(-c3ccccc3)nc3c(c2CO1)CN(C(=O)Nc1cccc(C#N)c1)CC3	nt	nt	i[10 µM]	nt	nt	nt
O=c1ccc2nc3ccccc3sc-2c1	25µM	nt	nt	?	25µM	20µM
O=C(O)C(Cc1ccccc1)N1CCS(=O)(=O)CC1 (stereo not drawn)	i	i	2µM	i	i	i
CNC(=O)COc1ncnc2sccc12	i	i	i	i	i	i
CC(C)C[C@H](NC(=O)c1nc[nH]c1C(=O)N[C@@H](CCCCN)C(=O)OC(C)(C)C)C(=O)OC(C)(C)C	i	nt	nt	i	i	i
CCOc1cc2nc(-c3ccc(OC)c(OC)c3)nc(NCCCN3CCOCC3)c2cc1OC	i	i	i	i	i	i
O=C(Nc1ccccn1)c1onc2c1CCCC2	5.01µM	i	nt	?	i	i
COc1ccc2c(c1)O[C@H](c1ccc3c(c1)OCO3)[C@@H](OC(=O)Nc1ccc(OC(F)F)cc1)C2=O	nt	nt	i	nt	nt	nt
SMILES	HepG2 viability	HttQ103 aggreg	HTT ATP protect	ATXN2 expr inh	ATXN viability	TGFb SMAD3 inh
COc1ccc([C@@H]2OC[C@]3(COC(C)=O)[C@H](C)C=C(C)[C@@H]2[C@H]3C)cc1	nt	nt	i	nt	nt	nt
O=C(CN1C2=NCCCN2c2ccccc21)c1ccc(Cl)cc1Cl	i	i	i[10 µM]	i	i	?
OC(CNCCc1ccc(C(F)(F)F)cc1)COc1ccc2ccccc2c1 (stereo not drawn)	i	?	i[10 µM]	28µM	nt	?
Cc1ccc(NC(=O)c2nc[nH]c2C(=O)N[C@H](C)c2ccccc2)cc1	i	nt	nt	?	?	?
CC(=O)Nc1cccc(Oc2ncnc3scc(-c4ccc(C)cc4)c23)c1	i	i	i[10 µM]	?	32µM	?
Oc1c(Br)cc(Br)c2cccnc12	i	?	i	22µM!	?	?
CN(C)c1ccc(/C=[N+]2\C(=O)CC(=O)NC2=O)cc1	i	nt	nt	nt	nt	i
COc1ccc(/C=C/C(=O)NC(=S)NNC(=O)c2cnccn2)cc1	i	i[9.22 µM]	i[10 µM]	14µM	?	i
CCOc1ccc(Nc2nc(Cc3nnc(SCC(=O)c4ccc(C)c(C)c4)o3)cs2)cc1	i	10µM	i	i	i	i
CCSc1nnc(NC(=O)CSc2nc3c(c(=O)n2C)SC(C)C3)s1 (stereo not drawn)	i	i	i[1.9 µM]	?	i	i
CNc1ccc(C=O)cc1I	i	nt	nt	nt	nt	i
CCc1ccc(CN(Cc2cn[nH]c2-c2ccc(OC)cc2)C(=O)Nc2ccc(Br)cc2)cc1	i	nt	nt	nt	nt	7.9µM
O=C1c2ccccc2C(=O)c2c(NCc3cccnc3)cccc21	i	i	i	i	i	i
[2H]c1c([2H])c([2H])c(C(=O)c2sc(N3CCCCCC3)nc2-c2ccccc2)c([2H])c1[2H]	i	i	i	i	i	14.1µM
CCCCOc1ccc(C(=O)Nc2ccc(OCC(=O)N3CCOCC3)cc2)cc1	i	nt	nt	i	i	i
CCN1CCS/C1=C/C=C/C1=[N+](CC)CCS1	i	0.5µM	i[10 µM]	?	i	i
CCOc1ccc(-c2cc(C(=O)NCCCN3CCN(CC)CC3)c3ccccc3n2)cc1	20µM	i	i[0.074 µM]	i	?	i
CCC(CO)[n+]1c(C)cc(/C=C2\Sc3ccccc3N2Cc2ccccc2)cc1C (stereo not drawn)	i	20µM	i[10 µM]	?	?	i
Cc1ccccc1C(=O)c1ccc(Nc2ccc(Br)cc2N)cc1Cl	nt	nt	nt	i	nt	nt
CC(=O)N(O)c1ccc(/C=C2\C=Cc3ccccc32)cc1	i	nt	nt	nt	nt	i
CC(=O)Oc1cc(OC(C)=O)c2c(=O)cc(-c3ccc(OC(C)=O)c(OC(C)=O)c3)oc2c1	nt	nt	i[1.9 µM]	nt	nt	nt
O=C(O)CSc1cc(NS(=O)(=O)c2cccc([N+](=O)[O-])c2)c2ccccc2c1O	i	i[9.22 µM]	i[10 µM]	?	i	10µM
FC(F)(F)c1cccc(NC(=S)Nc2ccc(Cl)c(Cl)c2)c1	i	i[9.22 µM]	i[10 µM]	?	i	?
O=C(NCCNCCO)C1(C(F)(F)F)CC(CCc2ccccc2)CCCO1 (stereo not drawn)	i	nt	nt	nt	nt	4µM
Cc1ccc(S(=O)(=O)N2CCc3cc(C(=O)N(C)Cc4ccccc4)ccc32)cc1	i	nt	nt	i	7.1µM	?
COc1ccc(NC(=S)/N=C(\N)Nc2nc(C)c3ccc(C)cc3n2)cc1	i	i	i[10 µM]	?	16µM	i
O=C(NCc1cc(C(F)(F)F)ccc1Cl)c1cccc2c1C(=O)c1ccc(N3CCC(N4CCCCC4)CC3)cc1S2(=O)=O	15.8µM	nt	nt	25.1µM	?	?
CCC(COC(=O)Nc1cccc(C)c1)NC(=O)OCC(C)C (stereo not drawn)	i	10µM	i	i	?	i
Cc1ccc(NC(=O)COc2ccccc2C(=O)Nc2ccccc2)cc1	i	nt	nt	nt	nt	i
